Data taken from the supplement of paper PMC12350171.
Structures can show the parent of a compound that is named as a salt. Values without a mark were called inactive.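 The calls were made as follows: active = normalised median growth AUC below 0.1 of DMSO control; inactive = AUC 0.1 or higher.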

Tested on: P. vulgatus RND KO
Experiment: growth AUC normalised to DMSO control (median) (fraction of control); higher = less growth inhibition, active = hit call of the paper
Conditions: 20 µM
Method in brief: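 After two overnight anaerobic passages, strains were inoculated at OD578 0.01 into mGAM in 96-well plates containing approved-drug library compounds at 20 μM and 1% DMSO. Growth was followed by reading OD578 hourly for 24 h within an anaerobic incubator. Area under the curve, taken by the trapezoidal rule up to the start of stationary phase, was normalised to same-plate vehicle wells, and the median of three biological replicates is listed.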
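Also: active when median AUC fell below 0.1.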

Point of comparison: CNCC[C@@H](Oc1ccccc1C)c1ccccc1 [Tomoxetine hydrochloride], “growth AUC normalised to DMSO control” value 0.954. Against it:
- O=C(NCC(O)CO)c1c(I)c(C(=O)NCC(O)CO)c(I)c(N(CCO)C(=O)CO)c1I (centres undefined) [Ioversol] — higher, 1.03
- CC(CN(C)C)CN1c2ccccc2Sc2ccccc21 (centres undefined) [Trimeprazine tartrate] — lower, 0.799
- CCCCC[C@H](O)/C=C/[C@H]1[C@H](O)CC(=O)[C@@H]1CCCCCCC(=O)O [Alprostadil] — higher, 0.994
- CCCCOC(=O)c1ccc(O)cc1 [Butylparaben] — higher, 0.974
- CN1CCCN=C1/C=C/c1cccc(O)c1 [Oxantel pamoate] — higher, 1.01
- Cc1ccc(S(=O)(=O)NC(=O)NN2CC3CCCC3C2)cc1 (centres undefined) [Gliclazide] — higher, 0.999
- CC1CNc2c(cccc2S(=O)(=O)N[C@@H](CCCNC(=N)N)C(=O)N2CC[C@@H](C)C[C@@H]2C(=O)O)C1 (some centres undefined) [Argatroban] — higher, 1.03
- CCCCC1C(=O)N(c2ccccc2)N(c2ccc(O)cc2)C1=O (centres undefined) [Oxyphenbutazone] — higher, 1.03
- CN(Cc1ccc(C(C)(C)C)cc1)Cc1cccc2ccccc12 [Butenafine hydrochloride] — higher, 0.967
- CC(=O)OCC(=O)[C@@]12N=C(C)O[C@@H]1C[C@H]1[C@@H]3CCC4=CC(=O)C=C[C@]4(C)[C@H]3[C@@H](O)C[C@@]12C [Deflazacort] — higher, 0.999
- CN1CCN(C2=Nc3ccccc3Oc3ccc(Cl)cc32)CC1 [Loxapine succinate] — lower, 0.612
- CC(C)(C)NCC(O)COc1cccc2c1CCC(=O)N2 (centres undefined) [Carteolol hydrochloride] — lower, 0.945
- O=C(CCCCCCC(=O)Nc1ccccc1)NO [Vorinostat] — higher, 1.01
- O=C1CN(/N=C/c2ccc([N+](=O)[O-])o2)C(=O)N1 [Nitrofurantoin] — lower, 0.253
- N=C(N)NCC1COC2(CCCCC2)O1 (centres undefined) [Guanadrel sulfate] — higher, 0.965
- CC(=O)Nc1ccc(OCC(O)CNC(C)C)cc1 (centres undefined) [Practolol] — higher, 1.02
- C[C@H](O)C(=O)Nc1c(I)c(C(=O)NC(CO)CO)c(I)c(C(=O)NC(CO)CO)c1I [Iopamidol] — higher, 1.08
- Cc1ncc(CO)c(CO)c1O [Pyridoxine hydrochloride] — higher, 1.01
- CC1=C(CC(=O)O)c2cc(F)ccc2/C1=C\c1ccc([S+](C)[O-])cc1 (centres undefined) [Sulindac] — higher, 0.996
- CC(C)CC(=O)N[C@H](C(=O)N[C@H](C(=O)N[C@@H](CC(C)C)[C@@H](O)CC(=O)N[C@@H](C)C(=O)N[C@@H](CC(C)C)[C@@H](O)CC(=O)O)C(C)C)C(C)C [Pepstatin A] — higher, 1.02
- CC(COc1ccccc1)N(CCCl)Cc1ccccc1 (centres undefined) [Phenoxybenzamine hydrochloride] — higher, 1.02
- CCN[C@H]1CN(CCCOC)S(=O)(=O)c2sc(S(N)(=O)=O)cc21 [Brinzolamide] — higher, 0.986
- CCCCOc1cc(C(=O)OCCN(CC)CC)ccc1N [Benoxinate hydrochloride] — higher, 1
- Cc1cc(=O)n(-c2ccccc2)n1C [Antipyrine] — higher, 1
- OC(Cn1cncn1)(Cn1cncn1)c1ccc(F)cc1F [Fluconazole] — higher, 1.01
- O=C1O[C@H]([C@@H](O)CO)C(O)=C1O [Ascorbic acid] — higher, 1.05
- c1ccc(CNc2ncnc3nc[nH]c23)cc1 [Aminopurine, 6-benzyl] — higher, 1
- CC(CCc1ccccc1)NCC(O)c1ccc(O)c(C(N)=O)c1 (centres undefined) [Labetalol hydrochloride] — higher, 1
- OCCN(CCO)c1nc(N2CCCCC2)c2nc(N(CCO)CCO)nc(N3CCCCC3)c2n1 [Dipyridamole] — higher, 1
- CCCCCCCCNC(C)C(O)c1ccc(SC(C)C)cc1 (centres undefined) [Suloctidil] — higher, 0.992
- CCCCCCC[N+](CC)(CC)CCCCc1ccc(Cl)cc1 [Clofilium tosylate] — higher, 0.973
- C=CC[N@@+]12CC[C@@]34c5ccccc5N5/C=C6/[C@H]7C[C@H]8[C@@]9(CC[N@@+]8(CC=C)C/C7=C/CO)c7ccccc7N(/C=C(/[C@@H](C[C@@H]31)/C(=C\CO)C2)[C@H]54)[C@@H]69 [Alcuronium chloride] — higher, 1.05

COc1c(N2C[C@@H]3CCCN[C@@H]3C2)c(F)cc2c(=O)c(C(=O)O)cn(C3CC3)c12 [Moxifloxacin] was tested, and the “growth AUC normalised to DMSO control” value was 0.017 (active).
